Results published in PubChem BioAssay (NCI).
Compounds without any hit were thinned out: in the full panel of roughly 83,000, 20% have a hit.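 The endpoint reported here, percent growth, reads 100 for growth as untreated, 0 for no net growth and -100 for all cells dead.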 Calls of active or inactive are those of the source.

tested on: ACHN renal; assay: NCI-60 one-dose screen, 48 h (100 = growth as untreated, 0 = no growth, -100 = all killed); details: 10 µM
Description: Growth inhibition of the ACHN human tumor cell line is measured as a screen for anti-cancer activity. Cells are grown in 96 well plates and exposed to the test compound for 48 hours. Compounds are tested at a single concentration, which is 10^-5 M for most compounds. The reported endpoint is percent growth (GI% or GIPRCNT), where numbers from 0 - 100% represent growth inhibition, and numbers from -100% - 0 represent cell death. For example, a value of 40 represents 60% growth inhibition. A value of 0 means no net growth occurred over the course of the experiment. A value of -40 indicates 40% of cells at the beginning of the experiment died by the end of the experiment. A value of -100 means all cells are dead at the end of the experiment.
NCI-60 Human Tumor Cell Lines Screen was performed using the standard one-dose NCI protocol, which is described in more detail at https://dtp.cancer.gov/discovery_development/nci-60/default.htm.
Compounds with GIPRCNT values below 10 were considered active. Activity score was based on GIPRCNT using the following formula: […]
Score is 0 for GIPRCNT values of 100 or above, 50 for GIPRCNT values of 0, and 100 for GIPRCNT values of -100.

Q: How did the growth turn out when O=c1[nH]cc(Cl)cc1O was run?
A: 62.2% (inactive)

Q: For C/C(=N\NC(=O)c1ccccc1N)c1ccccc1O, which growth is on record?
A: 32.3% (inactive)

Q: O=C(CCl)Nc1ccc2c(c1)C(=O)c1ccc(NC(=O)CCl)cc1C2=O was tested. Which growth did it give?
A: -65.7% (active)

Q: With CCCC(=O)c1cc(C)ccc1OC as the compound, how does the growth read?
A: 103% (inactive)

Q: Which growth does the source give for c1csc(-c2cc(-c3cc(-c4cccs4)[nH]n3)n[nH]2)c1 here?
A: 92.7% (inactive)

Q: Which growth does the source give for CCc1ccc(/C(C#N)=C/C=C/c2ccccc2)cc1 here?
A: 58.3% (inactive)

Q: Which growth does the source give for O=C(CCNNC(=O)c1ccncc1)NCc1ccccc1 here?
A: 93% (inactive)

Q: CCOC(=O)C(O)C(O)C(=O)OCC (stereo not given) was tested. Which growth did it give?
A: 109% (inactive)

Q: O=c1cc(-c2ccccc2)oc2c1ccc1ccccc12 was tested. Which growth did it give?
A: 77% (inactive)

Q: Which growth does the source give for Cc1cc2nc(CC(=O)c3cccc([N+](=O)[O-])c3)c(=O)[nH]c2cc1C here?
A: 87.3% (inactive)

Q: With O=C(O)c1ccc(S(=O)(=O)O)cc1 as the compound, how does the growth read?
A: 99.5% (inactive)

Q: With S=c1nn[nH]c2ccccc12 as the compound, how does the growth read?
A: 93.2% (inactive)

Q: How did the growth turn out when COc1cc(/C=C/C(=O)c2ccccc2)cc(OC)c1OC was run?
A: 51.1% (inactive)

Q: COc1ccccc1N=Nc1c(O)ccc2cc(S(=O)(=O)O)ccc12 was tested. Which growth did it give?
A: 98.1% (inactive)

Q: COCCOCCCl was tested. Which growth did it give?
A: 113% (inactive)

Q: For O=[N+]([O-])c1ccc(CO)cc1, which growth is on record?
A: 111% (inactive)

Q: For CC(C)(O)C#CC#CC(C)(C)O, which growth is on record?
A: 98.8% (inactive)

Q: For COc1cc(/C=N\Nc2ccccc2)ccc1OC(=O)c1ccccc1, which growth is on record?
A: 45.2% (inactive)

Q: CCOc1ccc(/C=N/N=C(N)N)cc1OCC was tested. Which growth did it give?
A: 97.4% (inactive)

Q: With CC(=O)Nc1c(C)cc(C)cc1C as the compound, how does the growth read?
A: 107% (inactive)

Q: For O=[N+]([O-])c1cccc(C(F)(F)F)c1, which growth is on record?
A: 102% (inactive)

Q: How did the growth turn out when Sc1ccc(Nc2c3ccccc3nc3ccccc23)cc1 was run?
A: 97% (inactive)

Q: For COc1cc(/C=C(\C#N)C(=O)c2ccccc2)ccc1OCc1ccccc1, which growth is on record?
A: 102% (inactive)

Q: Which growth does the source give for Cc1nc2ccccc2c(C(=O)O)c1O here?
A: 97.8% (inactive)

Q: Which growth does the source give for COc1cc(C2c3cc4c(cc3C3OC(=O)C2C3CO)OCO4)cc(OC)c1OC (stereo not given) here?
A: 24.9% (inactive)

Q: With CC(=O)Nc1ccc(NC(C)=O)c2c1C(=O)c1ccccc1C2=O as the compound, how does the growth read?
A: 78.8% (inactive)

Q: How did the growth turn out when C=C1CC/C=C(\C)C(=O)C[C@@H]2[C@@H]1CC2(C)C was run?
A: 102% (inactive)

Q: How did the growth turn out when CC(=O)c1ccc(N=C(C#N)C2=C(O)c3ccccc3C2=O)cc1 was run?
A: 106% (inactive)

Q: Cc1cccc(CO)c1 was tested. Which growth did it give?
A: 111% (inactive)

Q: With COc1cc(C2NC(=O)C(C#N)=C(Nc3cccc(C)c3)S2)ccc1O (stereo not given) as the compound, how does the growth read?
A: 101% (inactive)

Q: Which growth does the source give for CCOC(=O)CCCC(=O)OCC here?
A: 105% (inactive)

Q: How did the growth turn out when CC[N+](C)(CC)CCO was run?
A: 106% (inactive)

Q: Cc1ccncc1C(N)=O was tested. Which growth did it give?
A: 95.3% (inactive)

Q: For CCCCCCCCCCCCCC(=O)Oc1ccc[nH]c1=O, which growth is on record?
A: 110% (inactive)

Q: How did the growth turn out when CC1CCCC(CC(N)=O)CC1 (stereo not given) was run?
A: 103% (inactive)

Q: Cc1ccccc1C1N=C2Oc3ccccc3C=C2C(=O)N1 (stereo not given) was tested. Which growth did it give?
A: 50.6% (inactive)

Q: For CCS(=O)(=O)c1cc(=O)[nH]c(=O)[nH]1, which growth is on record?
A: 96.8% (inactive)

Q: With CC1CC(O)C2C3(C)CCCC2(COC3=O)C12CCC1(CCOC1=O)O2 (stereo not given) as the compound, how does the growth read?
A: 108% (inactive)

Q: For O=C(NC1CCCCC1)OCc1c(COC(=O)NC2CCCCC2)c(-c2ccc(Cl)c(Cl)c2)n2c1CCC2, which growth is on record?
A: 5.4% (active)

Q: COc1ccc(C(=O)C(Br)C(Br)C(=O)O)cc1 (stereo not given) was tested. Which growth did it give?
A: 101% (inactive)
